Screening results deposited in PubChem by National Center for Advancing Translational Sciences (NCATS).
Tb PGK inh: qHTS Assay to Find Inhibitors of Phosphoglycerate Kinase; PGK/GAPDH coupled, Kinase-Glo luminescence, 60 min; Potency, µM (series often up to 57.5 µM), without a hit: top-dose activity change, negative = inhibition, most hits filed as inhibitors; 0.043% of 380,000 active; note: potency is the fitted concentration of half-maximal effect; % is set by controls: 0 for no effect and ±100 for the full control effect; nearly all actives have a fitted effect of over 60% in size
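Luminescent ATP detection (Kinase-Glo Plus) follows a 60-minute room-temperature incubation, with wells lacking PGK as controls. Buffer: 100 mM TEA (pH 7.6), 5 mM MgCl2, 0.01% Tween-20. Coupling enzyme GAPDH (100 nM final) supplies unstable 1,3-BPG in-well.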
PI5P4K alpha inh: qHTS for Inhibitors of phosphatidylinositol 5-phosphate 4-kinase (PI5P4K). PI5P4Kalpha enzyme, ADP-Glo luminescence, 60 min; active compounds read low. AID 652105, 2013. 1.2% of 330,000 active. Phosphatidylinositol 5-phosphate 4-kinase type-2 alpha (Homo sapiens), P48426. max response, %; active = max response of -50% or lower; inconclusive = between -30% and -50%; inactive = -30% or higher; note: value at the top dose of about 77 µM; % is set by controls: 0 for no effect and ±100 for the full control effect
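PI5P4Kalpha ADP-Glo assay; 5 microM ATP final; 60 min RT reaction; HEPES pH 7.4/EGTA/CHAPS, 5% DMSO; controls lacking substrate or enzyme; luminescent end-point.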
Pin1 inh: qHTS Assay to Find Inhibitors of Pin1. Peptidyl-prolyl cis-trans isomerase NIMA-interacting 1 (Homo sapiens), Q13526. Pin1 FP peptide displacement, HiFluor488, 10 min. Potency, µM (highest dose often 115 µM), inactives show at the top dose activity, negative = inhibition, actives largely listed as inhibitors. 0.009% of 390,000 active. AID 504891, 2011; active = well fitted inhibition curve with a large enough effect in the polarisation, with a control signal flat, not every such curve was filed as active; inconclusive = small, poorly fitted or top-dose-only effect, or effect the other way, or a change in a side signal; inactive = no such curve, though single readings can be large or run the other way; the % refers to the polarisation; note: potency is the fitted concentration of half-maximal effect; % is set by controls: 0 for no effect and ±100 for the full control effect
FEN1 inhibitor: qHTS Assay for the Inhibitors of Human Flap endonuclease 1 (FEN1); P39748; Recombinant FEN1 flap cleavage, fluorescence, 15 min; Potency, µM (titrated, usually from 114 µM), without a hit: top-dose activity change, negative = inhibition, actives largely listed as inhibitors; 0.35% of 390,000 active; note: potency is the fitted concentration of half-maximal effect; % is set by controls: 0 for no effect and ±100 for the full control effect; nearly all actives have a fitted effect of over 65% in size
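Enzyme 10 nM, 15 min RT preincubation with compound; start with substrate 50 nM final; reads at 0 and 15 min; qHTS titration, four-parameter Hill fit.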
Glioma ERSR ind: qHTS for Inducers of the Endoplasmic Reticulum Stress Response (ERSR) in Human Glioma: qHTS. U87-MG GRP78 promoter luciferase reporter, 16 h. Potency, µM, inactives show top-dose activation, hits mostly activators. 0.02% of 420,000 active. AID 602332, 2012; note: potency is the fitted concentration of half-maximal effect; series mostly up to about 76 µM; % of control where 0% means no effect; nearly all actives have a fitted effect of over 35% in size
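Stably transfected U87-MG human glioma cells carrying a GRP78-based luminescent sensor were seeded at 1000 cells/well, pin-dosed with compounds and incubated 16 h. Luciferase reagent was then added, and end-point luminescence was read after 10 min at room temperature.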
WRN helicase inh: qHTS for Inhibitors of WRN Helicase; Bifunctional 3'-5' exonuclease/ATP-dependent helicase WRN (Homo sapiens), Q14191; 0.46% of 360,000 active; Potency, µM (doses to about 114 µM), inactives show at the highest dose activity change, negative = inhibition, usual class: inhibitors; WRN helicase unwinding, fluorescent forked duplex, kinetic; note: potency is the fitted concentration of half-maximal effect; % is set by controls: 0 for no effect and ±100 for the full control effect; nearly all actives have a fitted effect of over 55% in size
Target sequence (Q14191 whole entry, looked up): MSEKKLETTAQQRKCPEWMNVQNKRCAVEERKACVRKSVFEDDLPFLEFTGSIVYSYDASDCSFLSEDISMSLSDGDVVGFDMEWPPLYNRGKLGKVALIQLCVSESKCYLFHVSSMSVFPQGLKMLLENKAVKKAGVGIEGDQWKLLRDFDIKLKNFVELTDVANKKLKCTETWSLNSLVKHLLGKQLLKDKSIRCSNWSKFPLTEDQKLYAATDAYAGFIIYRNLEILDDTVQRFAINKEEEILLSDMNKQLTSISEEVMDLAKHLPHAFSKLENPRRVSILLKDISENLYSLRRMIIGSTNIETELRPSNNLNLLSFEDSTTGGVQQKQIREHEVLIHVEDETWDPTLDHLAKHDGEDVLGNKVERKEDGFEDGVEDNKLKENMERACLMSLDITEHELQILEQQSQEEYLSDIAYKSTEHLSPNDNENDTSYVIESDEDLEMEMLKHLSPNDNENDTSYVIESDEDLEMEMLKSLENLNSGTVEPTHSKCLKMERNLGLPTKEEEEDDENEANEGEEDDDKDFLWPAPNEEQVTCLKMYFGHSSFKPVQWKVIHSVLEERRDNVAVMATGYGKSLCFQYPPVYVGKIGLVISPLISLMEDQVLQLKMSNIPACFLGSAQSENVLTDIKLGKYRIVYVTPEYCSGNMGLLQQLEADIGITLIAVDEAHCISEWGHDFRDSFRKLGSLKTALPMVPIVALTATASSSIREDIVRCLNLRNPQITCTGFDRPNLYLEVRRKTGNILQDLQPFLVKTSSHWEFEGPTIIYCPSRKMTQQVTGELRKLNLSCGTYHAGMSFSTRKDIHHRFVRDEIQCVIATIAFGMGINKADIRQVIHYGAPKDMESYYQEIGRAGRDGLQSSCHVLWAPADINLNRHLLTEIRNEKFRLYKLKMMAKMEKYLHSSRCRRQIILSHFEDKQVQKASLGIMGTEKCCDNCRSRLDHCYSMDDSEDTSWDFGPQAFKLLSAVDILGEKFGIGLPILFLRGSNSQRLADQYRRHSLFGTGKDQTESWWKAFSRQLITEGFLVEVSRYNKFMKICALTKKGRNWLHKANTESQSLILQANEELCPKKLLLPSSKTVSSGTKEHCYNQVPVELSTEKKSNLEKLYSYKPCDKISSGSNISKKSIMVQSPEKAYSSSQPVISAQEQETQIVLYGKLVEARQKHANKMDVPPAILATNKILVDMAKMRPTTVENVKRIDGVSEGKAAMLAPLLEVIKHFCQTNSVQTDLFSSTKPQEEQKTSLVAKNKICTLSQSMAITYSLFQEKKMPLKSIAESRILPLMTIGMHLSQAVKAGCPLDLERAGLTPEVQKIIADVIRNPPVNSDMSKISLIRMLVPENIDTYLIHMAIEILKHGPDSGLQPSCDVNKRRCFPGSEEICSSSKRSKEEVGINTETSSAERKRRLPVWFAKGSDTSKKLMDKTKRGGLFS
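Kinetic fluorescence helicase assay: unwinding of a quenched forked DNA duplex (100 nM final) with 2 mM ATP final raises red fluorescence (525/598 nm). Compounds sat 15 min at room temperature with 20 nM WRN beforehand.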
* = called active by the depositor; [ ] = another dose, or the depositor's remark. Most compounds without a hit are left out; they make up all but 1.3% or so of the library. Unless noted, calls come from the whole dose curve; as a rule, active = well fitted curve in the direction sought with a large enough effect; inconclusive = small, poorly fitted or top-dose-only effect, or another doubt; inactive = no such curve, though single readings can be large; an effect the other way counts as inactive or inconclusive.

What do the screens show for `O=S(=O)(O)c1cccc2c(N=Nc3ccc(O)c4ncccc34)cccc12`?
Tb PGK inh: inconclusive; PI5P4K alpha inh: -81*; FEN1 inhibitor: inconclusive; Glioma ERSR ind: -5%; WRN helicase inh: 22µM*

Results for Cc1ccc(Nc2n[nH]c(=S)s2)cc1C ?
Tb PGK inh: -2%; PI5P4K alpha inh: -74*; Glioma ERSR ind: 3%; WRN helicase inh: -10%

How did Oc1ccc(CNc2ccccc2)c2cccnc12 do in these assays?
Tb PGK inh: -2%; PI5P4K alpha inh: -55*; Pin1 inh: 10%; FEN1 inhibitor: -14%; Glioma ERSR ind: -3%; WRN helicase inh: -3%

What do the screens show for `COC(=O)c1ccc2nc(-c3ccco3)c(Cc3ccc(C)cc3)n2c1`?
PI5P4K alpha inh: -19; Glioma ERSR ind: inconclusive; WRN helicase inh: -2%

How did CCCn1c(SCC(=O)N2CCCc3ccccc32)nc2c1c(=O)n(C)c(=O)n2C do in these assays?
Tb PGK inh: 8%; Pin1 inh: -8%; FEN1 inhibitor: 1%; Glioma ERSR ind: 0%; WRN helicase inh: 10%

Results for COc1ccccc1N(C(=O)CCl)c1cn(C(C)=O)c2ccccc12 ?
Tb PGK inh: 5%; PI5P4K alpha inh: 5; Pin1 inh: 0%; FEN1 inhibitor: 8%; Glioma ERSR ind: -13%; WRN helicase inh: -3%

Results for CS(=O)(=O)c1nsc2nc(=O)c(/C=C3\C=Nc4ccccc43)c(N)n12 ?
Tb PGK inh: -7%; PI5P4K alpha inh: -72*; Pin1 inh: inconclusive; FEN1 inhibitor: -2%; Glioma ERSR ind: 0%; WRN helicase inh: -14%

What do the screens show for `O=C(COC(=O)c1ccc(Br)o1)Nc1ncc([N+](=O)[O-])s1`?
Tb PGK inh: -15%; PI5P4K alpha inh: -53*; Pin1 inh: -6%; FEN1 inhibitor: inconclusive; Glioma ERSR ind: 4%; WRN helicase inh: inconclusive

How did CC(CSc1n[nH]c(=S)s1)c1ccccc1 (stereo not given) do in these assays?
Tb PGK inh: -1%; PI5P4K alpha inh: -54*; Pin1 inh: -1%; FEN1 inhibitor: 3%; Glioma ERSR ind: -1%; WRN helicase inh: -4%

What do the screens show for `CCCc1cc2c(=O)c(-c3nc4ccccc4s3)c(COCC(=O)O)oc2cc1O`?
Tb PGK inh: 0%; PI5P4K alpha inh: -74*; Pin1 inh: 38%; FEN1 inhibitor: -4%; Glioma ERSR ind: -1%; WRN helicase inh: -23%

Results for O=C(CSc1ccsc1[N+](=O)[O-])NC1CCCC1 ?
Tb PGK inh: -2%; PI5P4K alpha inh: inconclusive; Pin1 inh: inconclusive; FEN1 inhibitor: 4%; Glioma ERSR ind: -1%; WRN helicase inh: -6%[11.6 µM]

How did CCOC(=O)C1C(=O)C=C(/C=C/c2ccc(N(C)C)cc2)CC1c1ccccc1 (stereo not given) do in these assays?
Tb PGK inh: 4%; PI5P4K alpha inh: 1; Pin1 inh: inconclusive; FEN1 inhibitor: -5%; Glioma ERSR ind: 2%; WRN helicase inh: 50µM*

How did CC1=C(C(=O)OCc2ccccc2)C(c2ccc(Cl)cc2)NC(=O)N1CCCCCC(=O)O (stereo not given) do in these assays?
Tb PGK inh: 4%; PI5P4K alpha inh: -10; Pin1 inh: -2%; FEN1 inhibitor: -11%; Glioma ERSR ind: 0%; WRN helicase inh: 0%

What do the screens show for `Cc1c2cc[n+](CCN3CCCCC3)cc2c(C)c2c1[nH]c1ccc(O)cc12`?
Tb PGK inh: inactive; PI5P4K alpha inh: inconclusive; Pin1 inh: 44%; FEN1 inhibitor: 13µM*; Glioma ERSR ind: -2%; WRN helicase inh: 28µM*

What do the screens show for `Cc1ccc(N(CCC#N)C(=O)CSc2ccc3c(c2)OCCO3)cc1`?
Tb PGK inh: -10%; PI5P4K alpha inh: 4; Pin1 inh: -9%; FEN1 inhibitor: 4%; Glioma ERSR ind: 1%; WRN helicase inh: -3%

Results for CCOC(=O)c1c(NC(C)=O)sc2c(OCC(O)CN(CC)CC)c(Br)ccc12 (stereo not given) ?
Tb PGK inh: -11%; PI5P4K alpha inh: 0; Pin1 inh: 8%; FEN1 inhibitor: 22µM*; Glioma ERSR ind: -5%; WRN helicase inh: 15%[11.6 µM]

How did COc1cc(-c2ccc(Nc3ccccc3C(=O)O)c(OC)c2)ccc1Nc1ccccc1C(=O)O do in these assays?
Tb PGK inh: -28%; PI5P4K alpha inh: -89*; Pin1 inh: inconclusive; FEN1 inhibitor: inconclusive; Glioma ERSR ind: 8%; WRN helicase inh: 32µM*

Results for Cc1cccc(CNC(=O)c2cnn(-c3ncc(C)c(-c4ccc(F)cc4)n3)c2C)n1 ?
Glioma ERSR ind: -2%

What do the screens show for `Oc1ccc(/C=N/NC(=S)Nc2cccnc2)c(O)c1`?
Tb PGK inh: -5%; PI5P4K alpha inh: -75*; Pin1 inh: inconclusive; FEN1 inhibitor: -14%; Glioma ERSR ind: -1%; WRN helicase inh: -7%

Results for Cc1cccc(OCC(=O)NC(=S)NNC(=O)c2ccncc2)c1 ?
Tb PGK inh: -6%; PI5P4K alpha inh: -73*; Pin1 inh: -1%; FEN1 inhibitor: -1%; Glioma ERSR ind: 0%; WRN helicase inh: inconclusive

How did COc1cc2cccc(OC)c(=O)c2c(O)c1OC do in these assays?
Tb PGK inh: inactive; PI5P4K alpha inh: 1; Pin1 inh: -1%; FEN1 inhibitor: 13%; Glioma ERSR ind: -2%; WRN helicase inh: -7%

How did CN=C1S/C(=C\c2ccc(O)c(Br)c2)C(=O)N1C do in these assays?
Tb PGK inh: -16%; PI5P4K alpha inh: -79*; Pin1 inh: 9%; FEN1 inhibitor: -23%; Glioma ERSR ind: 6%; WRN helicase inh: -1%[57.1 µM]

What do the screens show for `CCOC(=O)C1=C(O)/C(=C/c2ccc(-c3ccccc3C(=O)O)o2)SC1=Nc1ccc(OC)cc1`?
Tb PGK inh: 6%; PI5P4K alpha inh: -55*; Pin1 inh: 41%; FEN1 inhibitor: inconclusive; Glioma ERSR ind: -7%; WRN helicase inh: inconclusive

How did O=C(COC(=O)/C=C/c1cc(Br)ccc1F)Nc1ccc2[nH]c(=O)[nH]c2c1 do in these assays?
Tb PGK inh: 0%; PI5P4K alpha inh: -16; Pin1 inh: 4%; FEN1 inhibitor: -7%; Glioma ERSR ind: -4%; WRN helicase inh: -16%

What do the screens show for `COc1cc(NC(=O)c2ccnc(N)c2)cc(C(=O)Nc2cccc(C(F)(F)F)c2)c1`?
Tb PGK inh: 1%; PI5P4K alpha inh: 1; Pin1 inh: -3%; FEN1 inhibitor: inconclusive; Glioma ERSR ind: -1%; WRN helicase inh: 5%[11.6 µM]

What do the screens show for `Oc1ccc(N=C/C=C/c2cccc(Br)c2)cc1-c1nc2ccccc2s1`?
Tb PGK inh: -6%; PI5P4K alpha inh: -59*; Pin1 inh: -5%; FEN1 inhibitor: -11%; Glioma ERSR ind: 8%; WRN helicase inh: inconclusive
